Reference: the supplement of paper PMC6555819

How the values were obtained:
Assay in all cases: PBM binding z-score (relative to random genomic background probes); higher = stronger binding; sequences stand for … in GC…GCGATTGACAGCGTAGAATGAAGG
[1] = tested on: FXR:RXRa (NR concentration 270 nM, RXRa partner concentration 90 nM)
In short: (§1)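 Antibodies against each partner of ligand-free nuclear receptor dimers (one per run) detected binding on custom Agilent 4×180K protein-binding microarrays after 1 h incubation. The double-stranded probes had 34-nt variable regions carrying direct-repeat seeds, single-nucleotide variants, half-site ablations and random human genomic background sequences. Binding z-scores, from regression-normalized fluorescence, use the random background probes as reference.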

[2] = tested on: LXRa:RXRa (NR concentration 270 nM, RXRa partner concentration 90 nM)
In short: as §1

[3] = tested on: LXRa homodimer (NR concentration 270 nM)
In short: as §1

[4] = tested on: LXRb:RXRa (NR concentration 270 nM, RXRa partner concentration 90 nM)
In short: as §1

[5] = tested on: LXRb homodimer (NR concentration 270 nM)
In short: as §1

[6] = tested on: PPARa:RXRa (NR concentration 270 nM, RXRa partner concentration 90 nM)
In short: as §1

[7] = tested on: PPARg:RXRa (NR concentration 180 nM, RXRa partner concentration 90 nM)
In short: as §1

[8] = tested on: PPARg:RXRa 270nM:90nM, anti-RXR (NR concentration 270 nM, RXRa partner concentration 90 nM)
In short: as §1

[9] = tested on: PPARg:RXRa 30nM:10nM, anti-RXR (NR concentration 30 nM, RXRa partner concentration 10 nM)
In short: as §1

[10] = tested on: PPARg:RXRa 90nM:30nM, anti-RXR (NR concentration 90 nM, RXRa partner concentration 30 nM)
In short: as §1

[11] = tested on: PPARg:RXRa DBDmut IVT, anti-RXR (DBD mutation: RXRa K156A/R161A, NR concentration 270 nM, RXRa partner concentration 90 nM)
In short: as §1

[12] = tested on: PPARg:RXRa IVT, anti-PPARg (NR concentration 270 nM, RXRa partner concentration 90 nM)
In short: as §1

[13] = tested on: PPARg DBDmut IVT, anti-PPARg (DBD mutation: PPARg1 K132A/R137A, NR concentration 270 nM)
In short: as §1

[14] = tested on: PPARg homodimer (NR concentration 180 nM)
In short: as §1

[15] = tested on: PXR:RXRa (NR concentration 270 nM, RXRa partner concentration 90 nM)
In short: as §1

[16] = tested on: PXR homodimer (NR concentration 270 nM)
In short: as §1

[17] = tested on: RARa:RXR (NR concentration 270 nM, RXRa partner concentration 90 nM)
In short: as §1

[18] = tested on: RARa homodimer (NR concentration 270 nM)
In short: as §1

[19] = tested on: RARb:RXRa (NR concentration 270 nM, RXRa partner concentration 90 nM)
In short: as §1

Row | Sequence | PBM binding z-score [1] | PBM binding z-score [2] | PBM binding z-score [3] | PBM binding z-score [4] | PBM binding z-score [5] | PBM binding z-score [6] | PBM binding z-score [7] | PBM binding z-score [8] | PBM binding z-score [9] | PBM binding z-score [10] | PBM binding z-score [11] | PBM binding z-score [12] | PBM binding z-score [13] | PBM binding z-score [14] | PBM binding z-score [15] | PBM binding z-score [16] | PBM binding z-score [17] | PBM binding z-score [18] | PBM binding z-score [19]
1 | CGACCTAGGTCAAAGGACAGTGAAAGGCGACGTA | 5.01 | 3.27 | -0.141 | 2.32 | -0.298 | 4.33 | 5.72 | 5.68 | 3.14 | 4.92 | 3.69 | 4 | -0.949 | 1.74 | 1.42 | -0.567 | 2.9 | -0.132 | 4.05
2 | CGAACTAGGTCACCAGGACAGCGAAGAGGTTGGA | 3.93 | 2.11 | -0.245 | 1.55 | -0.88 | 4.91 | 8.61 | 6.98 | 4.85 | 6.78 | 7.82 | 8.67 | 0.871 | 2.15 | 1.34 | -0.232 | 2.32 | 0.196 | 4.21
3 | CGAACTAGGTCACGAGGACAGTGAAGAGGTTGGA | 4.56 | 2.89 | 0.291 | 1.98 | -0.399 | 5.33 | 8.72 | 7.24 | 5.15 | 6.84 | 8.67 | 8.88 | 1.07 | 2.21 | 1.87 | 0.184 | 3.07 | 0.4 | 4.39
4 | CGAACTTGGTCAAAGGACAGTGAAAGGCGACGTA | -0.082 | -0.109 | -0.799 | -0.227 | -0.688 | 1.25 | 3.15 | 4.34 | 2.21 | 4.07 | 0.58 | 1.75 | -0.436 | 0.499 | -0.152 | -0.326 | 0.232 | -0.498 | 1.83
5 | CGAACTAGGTCACAAGGACAGTGAAGAGGTTGGA | 3.87 | 2.13 | 0.193 | 1.57 | -0.115 | 5.01 | 8.73 | 7.01 | 4.93 | 6.82 | 8.39 | 9.03 | 1.5 | 3.52 | 1.25 | 0.516 | 2.14 | 0.713 | 4.09
6 | CGAACTAGGTCAAAGGACTGTGAAAGGCGACGTA | 3.86 | 2.36 | -0.238 | 1.58 | -0.452 | 4.89 | 9.38 | 7.84 | 7.28 | 8.69 | 8.23 | 8 | 0.977 | 1.41 | 0.827 | -0.596 | 1.86 | -0.095 | 3.58
